Assay outcomes deposited in PubChem BioAssay by National Center for Advancing Translational Sciences (NCATS).
IL1B secr inh: inflammasome signaling inhibition, IL-1 beta readout | AID 743279 | activity change, % at 57.5 µM | THP-1 LPS/ATP IL-1B secretion, AlphaLISA, 16 h; stronger effect = lower value | hit rate 4.7% among 360,000; in the data active = activity change below about -50%; inconclusive = mostly about -30% to -49%; also: % is scaled to controls: 0 for no effect and ±100 for the full control effect
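THP-1 cells pretreated 1 hr with compounds (up to 57.5 uM final), then stimulated with LPS (250 ng/mL final) plus ATP (1.25 mM final); secreted IL-1B measured by AlphaLISA after 16 hr, decreased signal indicating inhibition.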
TGFb inhibitor: TGF-b pathway inhibition; hit rate 1.2% among 410,000; AID 588855; Potency, µM (top dose mostly 46.1 µM), without a hit: at the highest dose activity, negative = inhibition, usual class: inhibitors; HepG2 CAGA-GFP TGF-b/SMAD3 reporter, GFP fluorescence, 18 h; TGF-beta stimulated, 500 pg/mL final; also: potency is read from the fitted curve at half-maximal effect; % is scaled to controls: 0 for no effect and ±100 for the full control effect; nearly all actives have a fitted effect of over 65% in size
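GFP signal (ex488/em500-530) from TGF-beta-stimulated HEPG2 CAGA-GFP cells, 500 pg/mL final, 18 h at 37 degrees C in DMEM plus 1% FBS, normalized to unstimulated and DMSO-stimulated controls.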
TDP1 cell CPT: DT40-hTDP1 cell growth loss with CPT; hit rate 12% among 420,000; AID 686979; Potency, µM (highest dose often 46.2 µM), inactives show at the highest dose activity change, negative = growth inhibition, hits mostly inhibitors; chicken DT40 Tdp1-/-;hTDP1 cells + 20 nM CPT, ATP luminescence, 48 h; also: potency is read from the fitted curve at half-maximal effect; % is scaled to controls: 0 for no effect and ±100 for the full control effect; nearly all actives have a fitted effect of over 55% in size
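Cell growth measured by CellTiter-Glo luminescence after a minimum 48 h, 37 C compound exposure with 20 nM CPT in Tdp1-knockout DT40 cells stably expressing hTDP1, seeded 400/well; qHTS titration format.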
TDP1 block: inhibitors of human tyrosyl-DNA phosphodiesterase TDP1; recombinant TDP1, AlphaScreen DNA substrate cleavage; hit rate 0.28% among 350,000; Potency, µM (series often up to 130 µM), inactives show at the highest dose activity change, negative = inhibition, usual class: inhibitors; also: potency is read from the fitted curve at half-maximal effect; % is scaled to controls: 0 for no effect and ±100 for the full control effect; nearly all actives have a fitted effect of over 40% in size
Target sequence (Q9NUW8 whole entry, looked up): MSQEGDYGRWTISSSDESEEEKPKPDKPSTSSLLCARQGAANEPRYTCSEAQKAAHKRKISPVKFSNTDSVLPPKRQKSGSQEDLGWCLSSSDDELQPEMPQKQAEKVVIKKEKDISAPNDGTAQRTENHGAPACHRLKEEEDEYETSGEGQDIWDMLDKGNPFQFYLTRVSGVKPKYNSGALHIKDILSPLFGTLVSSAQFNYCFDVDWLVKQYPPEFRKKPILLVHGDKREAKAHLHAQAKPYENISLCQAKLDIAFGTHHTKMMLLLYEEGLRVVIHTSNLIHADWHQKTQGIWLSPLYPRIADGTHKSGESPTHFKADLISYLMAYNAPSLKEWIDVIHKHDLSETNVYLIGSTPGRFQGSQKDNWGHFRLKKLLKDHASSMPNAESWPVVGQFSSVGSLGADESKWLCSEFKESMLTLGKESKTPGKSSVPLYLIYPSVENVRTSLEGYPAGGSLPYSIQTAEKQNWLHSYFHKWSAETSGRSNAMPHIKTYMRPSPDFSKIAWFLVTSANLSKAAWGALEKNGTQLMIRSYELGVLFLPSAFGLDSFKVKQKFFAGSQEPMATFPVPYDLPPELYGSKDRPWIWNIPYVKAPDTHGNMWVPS
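Recombinant human Tdp1 (E. coli-expressed, 1 nM final) preincubated with compounds 15 min at room temperature, then 5'-biotin/3'-phosphotyrosine-FITC DNA substrate (15 nM final) added for 5 min. AlphaScreen beads (10 ug/ml final) added 10 min; cleavage lowers signal.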
HepG2 tox-1: HepG2 cytotoxicity, counter-screen for TGF-b inhibitors | HepG2 CAGA-GFP viability, ATP luminescence, 18 h | Potency, µM (highest dose often 46.1 µM), without a hit: top-dose activity change, negative = cytotoxicity, usual class: cytotoxic | hit rate 0.76% among 410,000 | AID 588856; also: potency is read from the fitted curve at half-maximal effect
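HepG2 CAGA-GFP cells (1000/well, DMEM with 1% FBS) received compound, then TGF-beta at 500 pg/mL final, and were incubated 18 hours at 37 degrees C. Viability was read by CellTiter-Glo luminescence. Media-only wells were set as complete cell-killing and DMSO as no toxicity.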
TDP1 cell noCPT: qHTS for Inhibitors of human tyrosyl-DNA phosphodiesterase 1 (TDP1): qHTS in cells in absence of CPT; Potency, µM (doses to about 46.2 µM), without a hit: top-dose activity change, negative = growth inhibition, actives largely listed as inhibitors; DT40 Tdp1-/- hTDP1 cells, no CPT, ATP luminescence, 48 h; hit rate 15% among 420,000; also: potency is read from the fitted curve at half-maximal effect; % is scaled to controls: 0 for no effect and ±100 for the full control effect; nearly all actives have a fitted effect of over 55% in size
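Seeded 400 DT40-hTDP1 cells/well (vehicle DMSO, no 20 nM CPT); pinned compounds; ≥48 hr at 37 °C; CellTiter-Glo luminescence as viability measure.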
TGFb confirm: confirmation of TGF-b signaling inhibitors in HepG2 reporter cells | shares compounds with TGFb inhibitor | HepG2 CAGA-GFP TGF-b reporter, GFP fluorescence, 18 h; cells stimulated with TGF-beta, 500 pg/mL | Potency, µM (doses to about 46.1 µM), inactives show top-dose activity, negative = inhibition, most hits filed as inhibitors | hit rate 63% among 1,600 | AID 720534; also: potency is read from the fitted curve at half-maximal effect; % is scaled to controls: 0 for no effect and ±100 for the full control effect; nearly all actives have a fitted effect of over 65% in size
HepG2 tox-2: counter-screen for TGF-b inhibitors: cytotoxicity in HepG2 cells. HepG2 CAGA-GFP viability, ATP luminescence, 18 h; cells stimulated with TGF-beta, 500 pg/mL. Potency, µM (series often up to 46.1 µM), for inactives: at the top dose activity, negative = cytotoxicity, usual class: inhibitors. shares compounds with TGFb inhibitor. hit rate 27% among 1,600; also: potency is read from the fitted curve at half-maximal effect; % is scaled to controls: 0 for no effect and ±100 for the full control effect; nearly all actives have a fitted effect of over 70% in size
CCL64 TGFb inh: blocks TGF-b signaling in CCL64 reporter cells; Potency, µM (doses to about 46.1 µM), without a hit: at the top dose activity, negative = inhibition, actives largely listed as inhibitors; hit rate 41% among 1,600; shares compounds with TGFb inhibitor; CCL64 CAGA-GFP reporter, TGF-b stimulated, GFP fluorescence, 18 h; AID 720536; also: potency is read from the fitted curve at half-maximal effect; nearly all actives have a fitted effect of over 65% in size
COP TGFb inh: TGF-b inhibition validated with COP promoter; Potency, µM (highest dose often 46.1 µM), without a hit: top-dose activity, negative = inhibition, most hits filed as inhibitors; shares compounds with TGFb inhibitor; hit rate 3% among 1,600; HepG2 COP-GFP TGF-b reporter, GFP fluorescence, 18 h; cells stimulated by added recombinant TGF-beta; also: potency is read from the fitted curve at half-maximal effect; nearly all actives have a fitted effect of over 70% in size
* = called active by the depositor. This is a sample that favours compounds with a hit; in the whole collection about 18% have one here. Unless noted, calls follow the shape of the dose curve; as a rule, active = well fitted curve in the direction sought with a large enough effect; inconclusive = small, poorly fitted or top-dose-only effect, or another doubt; inactive = no such curve, though single readings can be large; an effect the other way counts as inactive or inconclusive.

How did O=C(N/N=C/c1cc(Cl)ccc1O)c1ccccc1Br do in these assays?
IL1B secr inh: 297.5; TGFb inhibitor: inconclusive; TDP1 cell CPT: 6.51µM*; TDP1 block: 2.7%; HepG2 tox-1: -29.0%; TDP1 cell noCPT: 6.51µM*; TGFb confirm: inconclusive; HepG2 tox-2: inconclusive; CCL64 TGFb inh: inconclusive; COP TGFb inh: -1.9%

Results for Cc1ccc(NC(=O)c2ccc3snnc3c2)cc1Cl ?
TGFb inhibitor: -8.4%; TDP1 cell CPT: -10.4%; TDP1 block: 5.1%; HepG2 tox-1: -21.6%; TDP1 cell noCPT: -16.1%

Results for CC1CCN(C(=O)CCc2nnc3ccc(N4CCC5(CC4)OCCO5)nn23)CC1 ?
IL1B secr inh: -7.9; TGFb inhibitor: -15.9%; TDP1 cell CPT: -2.7%; TDP1 block: 1.7%; HepG2 tox-1: 0.8%; TDP1 cell noCPT: 13.9%

Results for COc1ccccc1Cc1c(-c2ccco2)nc2ccc(C)cn12 ?
IL1B secr inh: inconclusive; TGFb inhibitor: 10µM*; TDP1 cell CPT: 8.2µM*; HepG2 tox-1: -17.3%; TDP1 cell noCPT: 8.2µM*; TGFb confirm: 16.4µM*; HepG2 tox-2: inconclusive; CCL64 TGFb inh: inconclusive; COP TGFb inh: 49.3%

What do the screens show for `COC(=O)NCCc1cc(OC)c(OC)cc1S(=O)(=O)N1CC(=O)Nc2ccccc21`?
IL1B secr inh: 36.9; TGFb inhibitor: 0.0%; TDP1 cell CPT: 2.6%; HepG2 tox-1: 13.8%; TDP1 cell noCPT: 1.7%

How did COc1ccc(NS(=O)(=O)c2cccc(C(=O)NNC(=O)CNC(=O)c3cccc(C)c3)c2)cc1 do in these assays?
IL1B secr inh: 14.0; TGFb inhibitor: 3.1%; TDP1 cell CPT: 9.5%; TDP1 block: 5.0%; HepG2 tox-1: -2.8%; TDP1 cell noCPT: 16.0%

Results for O=C(c1ccco1)N1CCN(C(=O)c2ccccc2OCc2ccc(Cl)cc2)CC1 ?
IL1B secr inh: -15.9; TGFb inhibitor: -4.5%; TDP1 cell CPT: inconclusive; TDP1 block: 0.7%; HepG2 tox-1: -21.5%; TDP1 cell noCPT: inconclusive

What do the screens show for `O=S(=O)(c1ccc2ccccc2c1)N1CCN(C2Cc3ccccc3C2)CC1`?
IL1B secr inh: 0.0; TGFb inhibitor: 5.01µM*; TDP1 cell CPT: inconclusive; TDP1 block: -10.8%; HepG2 tox-1: -14.8%; TDP1 cell noCPT: inconclusive; TGFb confirm: -22.7%; HepG2 tox-2: 5.0%; CCL64 TGFb inh: 11.2%; COP TGFb inh: 1.1%

Results for COc1ccc2cc3cc(C(=O)N4CC(C)CC(C)C4)oc3nc2c1 (centres undefined) ?
IL1B secr inh: -19.4; TGFb inhibitor: 10.6%; TDP1 cell CPT: -7.9%; TDP1 block: -0.8%; HepG2 tox-1: 5.8%; TDP1 cell noCPT: -17.4%

What do the screens show for `CCOc1cc(C)c(C(C)C)cc1S(=O)(=O)n1ccnc1CC`?
TGFb inhibitor: inconclusive; TDP1 cell CPT: inconclusive; TDP1 block: 7.1%; HepG2 tox-1: -17.7%; TDP1 cell noCPT: inconclusive

How did Cc1nc2nc(NC(=O)c3ccccc3F)[nH]n2c(=O)c1Cl do in these assays?
TGFb inhibitor: 0.9%; TDP1 cell CPT: -3.0%; TDP1 block: 7.0%; HepG2 tox-1: -0.1%; TDP1 cell noCPT: 1.3%

How did CCSCCc1nnc(NC(=O)Nc2cccc(C(F)(F)F)c2)s1 do in these assays?
IL1B secr inh: -69.3*; TGFb inhibitor: 4.47µM*; TDP1 cell CPT: 4.11µM*; TDP1 block: 0.0%; HepG2 tox-1: -35.2%; TDP1 cell noCPT: 2.31µM*; TGFb confirm: 5.17µM*; HepG2 tox-2: inconclusive; CCL64 TGFb inh: 7.31µM*; COP TGFb inh: 104.1%

What do the screens show for `COc1ccc(-c2[nH]ncc2-c2ccc(Cl)cc2)c(O)c1`?
IL1B secr inh: -0.8; TGFb inhibitor: 10µM*; TDP1 cell CPT: -24.2%; TDP1 block: 9.2%; HepG2 tox-1: -60.6%; TDP1 cell noCPT: inconclusive; TGFb confirm: inconclusive; HepG2 tox-2: -19.6%; CCL64 TGFb inh: inconclusive; COP TGFb inh: 24.3%

What do the screens show for `COc1ccccc1Cc1c(-c2ccco2)nc2c(C)cc(Br)cn12`?
IL1B secr inh: -12.6; TGFb inhibitor: 8.91µM*; TDP1 cell CPT: 2.91µM*; HepG2 tox-1: -86.9%; TDP1 cell noCPT: 5.8µM*; TGFb confirm: 7.31µM*; HepG2 tox-2: 9.2µM*; CCL64 TGFb inh: 4.61µM*; COP TGFb inh: inconclusive

What do the screens show for `CC(C)c1ccc(CN2CCN(C(=O)CSc3nnnn3C3CC3)CC2)cc1`?
IL1B secr inh: inconclusive; TGFb inhibitor: inconclusive; TDP1 cell CPT: inconclusive; TDP1 block: 0.7%; HepG2 tox-1: -35.3%; TDP1 cell noCPT: 11.6µM*; TGFb confirm: -22.1%; HepG2 tox-2: -21.6%; CCL64 TGFb inh: 1.0%; COP TGFb inh: 7.8%
